# The list is not random: actives were taken first. Their share in the collection is about 4.2%.
# tim23-1 inh = inhibits growth of tim23-1 mutant yeast; S. cerevisiae tim23-1 growth, BacTiter-Glo luminescence, 24 h; inhibition, % at 20 µM; hit rate 1.3% among 330,000; AID 463212;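 active = growth inhibition of the mutant yeast at or above 50%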;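 also: temperature-sensitive mutant grown at 25 °C; plate controls were DMSO-treated mutant yeast for no effect and medium wells lacking yeast for full effect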
# NALP3 yeast inh = inhibitors of NALP3 inflammasome in yeast; Yeast reconstituted NLRP3/ASC/caspase-1, beta-gal luminescence, 24 h; inhibition, % at 10 µM; hit rate 0.39% among 330,000; AID 2825;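 active = inhibition of 50% or more; inactive = inhibition below 50%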;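 also: plate controls were induced DMSO wells for no effect and uninduced yeast grown without galactose for full effect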
# NALP1 inh = NALP1 inhibition | S. cerevisiae NALP1/ASC/caspase-1 growth, X-gal OD620, 72 h | inhibition, % at 10 µM | hit rate 0.61% among 280,000; in the data active = inhibition mostly above about 24%, no sharp cut-off; inactive = mostly below about 32%
# tim10-1 inh = growth inhibitors of tim10-1 mutant yeast | S. cerevisiae tim10-1 ts strain growth, BacTiter-Glo, 24 h | inhibition, % at 20 µM | hit rate 2.2% among 330,000 | AID 463190;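 active = inhibition of at least 40%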;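 also: mutant grown at 25 °C; 0% = DMSO wells with yeast and 100% = wells holding no yeast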
# V-ATPase pH = yeast V-ATPase proton transport regulation by pHLuorin | S. cerevisiae, pHLuorin cytosolic pH fluorescence | response, % at 10 µM | hit rate 0.37% among 350,000; in the data active = response mostly above about 7.3%, no sharp cut-off; inactive = mostly below about 5.4%; also: actives read high
# TIM10 inh = growth inhibitors of TIM10 yeast strain | S. cerevisiae TIM10 strain growth, BacTiter-Glo luminescence, 24 h | hit rate 1.4% among 330,000 | inhibition, % at 10 µM | AID 463195;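 active = inhibition of 40% or more at the single tested concentration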;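 also: wild-type TIM10 isogenic control strain grown at permissive 25 °C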
# tim10-1 conf = confirmation of tim10-1 mutant yeast growth inhibitors | shares compounds with tim10-1 inh | S. cerevisiae tim10-1 ts strain growth, BacTiter-Glo, 24 h | inhibition, % at 20 µM | hit rate 56% among 7,400;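 active = inhibition of yeast growth at or above a set limit in either of two repeat tests at 20 µM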;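 also: tim10-1 mutant grown at permissive 25 °C to find synthetic lethal compounds; 0% = DMSO yeast wells and 100% = medium wells without yeast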
# tim10 confirm = TIM10 yeast growth inhibition, confirmed | inhibition, % at 10 µM | S. cerevisiae tim10 strain growth, BacTiter-Glo luminescence, 24 h | AID 463215 | shares compounds with TIM10 inh | hit rate 63% among 4,600;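 active = inhibition of yeast growth at or above a set limit in either of two replicates at 10 µM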;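 also: this counterscreen used the strain with wild-type TIM10; 0% = yeast with DMSO and 100% = medium wells lacking yeast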
# tim23-1 conf = tim23-1 yeast growth inhibition, confirmed | shares compounds with tim23-1 inh | S. cerevisiae tim23-1 growth, BacTiter-Glo luminescence, 24 h | inhibition, % at 20 µM | hit rate 83% among 4,400;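 active = inhibition above about 39% in either of two replicate wells at 20 µM, limit read from the data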;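 also: temperature-sensitive tim23-1 mutant grown at 25 °C; 0% = DMSO wells with yeast and 100% = medium wells without yeast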
# Numbers without * were called inactive; nt = no result shown.
SMILES,tim23-1 inh,NALP3 yeast inh,NALP1 inh,tim10-1 inh,V-ATPase pH,TIM10 inh,tim10-1 conf,tim10 confirm,tim23-1 conf
COc1ccc(CNC(=S)NC2CCCC2)cc1,12.3,13.3,23.1,7.5,-1.2,15.2,nt,nt,nt
O=C(NC1CC1)c1ccc2c(c1)C1C3CCC(C3)C1C(c1ccccc1)N2 (centres undefined),61.9*,-2.3,38.8,49.6*,-0.8,41.3*,42.1*,0.3,54.4*
OCCN(Cc1ccccc1)Cc1ccccc1O,-11.2,13.4,-1.7,5.6,1.3,8.0,nt,nt,nt
CCOC(=O)c1cnc2c(OC)cccc2c1N1CC(C)CC(C)C1 (centres undefined),71.0*,5.8,0.5,42.0*,0.8,27.6,34.8*,nt,51.5*
CC[n+]1c(/C=C/c2ccc(OC)c(OC)c2)ccc2ccccc21,5.4,14.9,11.5,-12.5,0.9,2.0,nt,nt,nt
O=C(COC(=O)c1ccccn1)NCc1ccc(Cl)cc1Cl,19.0,11.9,nt,6.2,-6.5,-0.1,nt,nt,nt
COc1ccc(O)c(-c2cc(-c3cccs3)[nH]n2)c1,64.0*,32.0,19.5,42.8*,1.1,36.8,16.1,nt,69.2*
CC(=O)c1cccc(NC(=O)c2ccco2)c1,3.5,25.6,6.0,-5.2,-2.1,-2.9,nt,nt,nt
C=CC#CC1(O)CC(C)[N+](C)(C)CC1C (centres undefined),1.5,7.0,3.4,23.5,-2.5,9.9,nt,nt,nt
COc1ccc(S(=O)(=O)NC2CCCC2)c(Cl)c1Cl,32.8,5.3,-2.6,33.6,-3.9,26.6,nt,nt,nt
CCOc1cc(/C=C2\CN(C)C/C(=C\c3ccc(O)c(OCC)c3)C2=O)ccc1O,52.0*,15.5,8.6,57.7*,4.8,30.6,47.2*,nt,61.5*
COc1ccc(C(=O)/C=C/c2cn(CN3CCN(C)CC3)c3ccccc23)cc1,35.6,38.4,9.3,34.2,0.3,24.9,nt,nt,nt
COc1ccc(/C=C/C(=O)ONC2=NCCCCC2)cc1OC,58.4*,-1.2,-25.8,67.6*,-1.6,49.0*,68.6*,37.0*,31.2
CC(C)C[C@H](NC(=O)c1nc[nH]c1C(=O)NC1CCNCC1)C(=O)OC(C)(C)C,-9.7,13.6,nt,-5.1,5.8,0.7,nt,nt,nt
O=C(COc1coc(CN2CCc3ccccc32)cc1=O)Nc1ccc([N+](=O)[O-])cc1,12.0,1.4,nt,6.9,-4.7,5.5,nt,nt,nt
O=C(O)CCC(=O)NC1CCCCCCC1,2.6,-12.8,6.2,18.8,0.5,4.1,nt,nt,nt
O=C(CCC1CCCC1)NCCS(=O)(=O)N1CCN(c2ccccc2)CC1,22.0,45.9,nt,20.4,-2.6,12.9,nt,nt,nt
O=C(Nc1ncc(Br)s1)C(Cc1ccccc1)n1cccc1 (centres undefined),66.7*,-5.2,-44.4,63.2*,4.0,57.5*,54.4*,56.7*,53.8*
Oc1ccc(Cl)cc1-c1cc(-c2ccccc2)n[nH]1,60.0*,14.1,13.9,42.8*,0.4,55.5*,35.6*,58.2*,21.6
CC(SC#N)C(=O)C12CC3CC(CC(C3)C1)C2 (centres undefined),65.6*,19.1,-27.6,53.1*,-5.1,55.4*,39.4*,40.6*,50.5*
CC1CCc2c(C(=O)NCCCN3CCOCC3)csc2C1 (centres undefined),7.7,11.9,24.8,-10.8,-2.7,-18.7,nt,nt,nt
COc1ccc(/C=N/NC(=O)C(=O)/C=C2\NC3(CCCC3)Cc3ccccc32)cc1,53.9*,9.0,21.1,42.2*,2.3,36.9,31.2*,nt,36.0
[O-][n+]1c2c(c3c4non(O)c4ccc31)CCCC2,62.5*,27.1,13.6,70.1*,-2.5,61.1*,70.2*,51.7*,64.2*
COCCC(=O)N1CCC(Oc2ccc(C(=O)N(C)C(C)c3ccon3)cc2)CC1 (centres undefined),8.9,-1.4,-2.2,13.8,-1.9,1.7,nt,nt,nt
COc1ccc(C2c3ccc4ccccc4c3Oc3ncn(CCN4CCOCC4)c(=N)c32)cc1 (centres undefined),-3.5,2.2,9.5,31.2,1.9,10.6,nt,nt,nt
SMILES,tim23-1 inh,NALP3 yeast inh,NALP1 inh,tim10-1 inh,V-ATPase pH,TIM10 inh,tim10-1 conf,tim10 confirm,tim23-1 conf
Cc1sc(NC(=O)c2ccco2)c(CN2CCN(c3ccccn3)CC2)c1C,59.1*,3.2,16.3,48.1*,-1.0,27.1,32.5*,nt,54.9*
O=S(=O)(c1ccccc1)N1CCN(c2ccnc3cc(Cl)ccc23)CC1,63.3*,1.7,18.6,58.5*,1.6,16.5,52.9*,nt,65.7*
Cc1cccc(/C(N)=N/OC(=O)c2ccco2)c1,59.3*,3.0,12.6,41.5*,4.0,26.5,31.8*,nt,43.2*
CC1CCCC(C)N1CCCNC(=O)C1CCCN(c2ncnc3c2nc2n3CCCCC2)C1 (centres undefined),0.6,6.1,11.0,0.8,2.2,1.5,nt,nt,nt
COc1ccccc1OCCCC(=O)NC(C)c1ccccc1 (centres undefined),8.7,19.5,-10.1,11.4,-0.2,11.3,nt,nt,nt
CC(=O)C(=Cc1cn(-c2ccccc2)nc1-c1ccccc1)C(C)=O,82.4*,4.7,-2.8,67.1*,5.0,56.8*,68.0*,52.6*,83.2*
Cc1cccc(/C(N)=N/OC(=O)CCCc2ccccc2)c1,59.5*,20.7,-0.1,61.3*,2.2,53.1*,57.5*,45.2*,59.0*
CCc1ccccc1OCC(=O)Nc1nc(-c2cccnc2)cs1,29.4,16.0,-9.2,40.0,0.7,6.9,29.4,nt,nt
O=C(NCCCc1ccccc1)Nc1ccccc1,-3.5,16.6,30.4,-33.6,-3.1,3.4,nt,nt,nt
Oc1ccc(N=Nc2ccccc2)o1,68.1*,32.4,18.7,67.0*,6.4,18.0,67.0*,nt,74.6*
O=C(O)C1CCCCC1C(=O)NC1C2CC3CC(C2)CC1C3 (centres undefined),-7.6,8.6,21.9,-4.3,0.6,-10.5,nt,nt,nt
Cc1c(N=Cc2cc(Br)cc(Br)c2O)cccc1C(=O)O,83.4*,27.6,57.6*,59.4*,-6.7,42.5*,50.5*,26.9,89.9*
COc1ccc(/C=N/n2c(C3CCCCC3)n[nH]c2=S)c(OC)c1,58.3*,14.1,-8.8,40.5*,2.8,28.7,19.8,nt,48.4*
Cc1ccc(N2C(=O)CC(Sc3ncn[nH]3)C2=O)cc1C (centres undefined),76.9*,4.7,39.5*,47.0*,5.6,56.3*,53.3*,55.3*,48.6*
Cc1ccc(NC(=S)NCCN(C2CCCCC2)C2CCCC2)cc1C,13.7,10.5,9.4,22.3,-0.6,3.0,nt,nt,nt
COc1cc(Nc2ccccn2)cc(C(=O)Nc2cccc(C(F)(F)F)c2)c1,51.0*,26.5,nt,49.3*,-1.3,29.1,36.1*,nt,64.8*
CC(C)(C)C(=O)/C(C#N)=C/c1cccs1,17.7,18.9,nt,-10.1,-0.1,-24.3,nt,nt,nt
